This passage reports growth results from PubChem BioAssay (NCI).

About 83,000 compounds went through this panel and 20% of them were active in at least one assay; those are over-represented in the sample as a whole.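 96-well plates, one dose, 48 hours. Percent growth reported; active if below 10.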 The source made the active and inactive calls.

The experiment deals with UO-31 renal. In words: NCI-60 one-dose screen, 48 h (100 = growth as untreated, 0 = no growth, -100 = all killed). As to conditions: 10 µM unless noted.
Turning to `COc1cnc2c(c1)C(=O)c1c-2n(CCCN2CCNCC2)c(=O)c2cc(Cl)ccc12`, the growth was -59% (active).
Turning to `c1coc(CNc2c3ccccc3nc3ccccc23)c1`, the growth was 39.5% (inactive).
For `Cn1cnc([N+](=O)[O-])c1S(=O)(=O)Oc1ccccc1`, the growth is 75.1% (inactive).
`O=c1c2cc(Br)cc(Br)c2nc(-c2ccc(Cl)cc2)n1/N=C\c1ccccc1F`: the growth is 21.6% (inactive).
The same measure for `CC1=CC(=O)OC1C/C=C(\C)CCC1[C@@]2(C)CCC[C@@](C)(C(=O)O)C2CC[C@@]1(C)O` (stereo partly drawn): 32.2% (inactive); for `Cn1cnc([N+](=O)[O-])c1S(=O)(=O)Oc1cccc2ccccc12`: -31% (active).
The same measure for `COc1ccccc1CNCCCN1C(=O)c2ccc3c4c(ccc(c24)C1=O)C(=O)N(CCCOCCCCOCCCN)C3=O`: -21.1% (active); for `COc1cc(NCC(O)CN(CC(C)C)CC(C)C)c2ncccc2c1` (stereo not drawn): 88.6% (inactive); for `CC(C)(CCc1ccccn1)C(=O)CCCc1ccccn1`: 85.9% (inactive).
Under `COc1cccc(-c2nc3sccn3c2-c2ccnc(NCCN3CCCN(C)S3(=O)=O)n2)c1` stands 73.4% (inactive); under `Cc1ccc(NC(=O)c2sc3nc4c(cc3c2N)C(=O)CCC4)cc1Cl`, 111% (inactive); under `COc1ccc(NC(=O)c2sc3c(=O)[nH]c(C(F)(F)F)nc3c2C)cc1`, 74.2% (inactive).
For `CCC1=CC2CN(C1)Cc1c([nH]c3ccccc13)[C@@](C(=O)OC)(c1cc3c(cc1OC)N(C)[C@H]1[C@@](O)(C(=O)OC)[C@H](OC(C)=O)[C@]4(CC)C=CCN5CC[C@]31[C@@H]54)C2` (stereo partly drawn), the growth was 51.5% (inactive).
Under `CN1C2CCC1/C(=C\c1ccc(Cl)cc1)C(=O)/C2=C/c1ccc(Cl)cc1` stands 58.4% (inactive).
Under `CC(C)[C@@]12C[C@@H](OC(=O)[C@H]3CO3)[C@@](C)(O1)[C@@H]1CC[C@@H](C)[C@H]1[C@@H]2OC(=O)/C=C/c1ccccc1` stands -8.95% (active); under `OCCN(CCO)c1ccc2ccccc2c1`, 65% (inactive); under `O=C(NCCN1CCCC1)n1cc(-c2ccncc2)c(-c2cc(O)cc(Cl)c2)n1`, 100% (inactive).
Under `CC1=C(/C=C/C(C)=C/C=C(C(=O)O)\C(C)=C\C(=O)O)C(C)(C)CCC1` stands 92.7% (inactive); under `O=C1/C=C/[C@@H](O)[C@@H]2C[C@@H](O)C[C@H]2/C=C/CCC[C@H]([C@@H](O)CO)O1`, 68.3% (inactive); under `O=C1C(Cl)=C(Nc2cccc3ccccc23)C(=O)c2ccccc21`, 58.5% (inactive).
Turning to `Cc1ccc2c(C)c3c(ccc4ccccc43)c[n+]2c1`, the growth was 45.9% (inactive).
Under `Nc1c(C(=O)C[C@@H](N)CO)ccc2c1C(=O)CCO2` stands 45.5% (inactive); under `COc1ccc2c(c1)sc1nc(-c3ccccc3)c(-c3cccc4ccccc34)n12`, 47.7% (inactive); under `CCOc1cc(/C=N\NC(=O)C[N+](C)(C)C)ccc1O`, 113% (inactive).
The same measure for `C=C1C(=O)O[C@H]2[C@H]1CC/C(COC(=O)NCc1cn(C)c3ccccc13)=C\CC[C@@]1(C)O[C@@H]21`: -88.3% (active); for `CCCCCCCC/C=C/CCCCCCCC1=NC(C)(C)CN1C(C)C`: -17.4% (active); for `Clc1ccc(-c2nc(-c3cccs3)no2)cc1`: 71.3% (inactive).
For `C=CCOC(=O)C1=C(C)NC2=C(C(=O)CC(C)(C)C2)C1c1ccc(OC)cc1` (stereo not drawn), the growth was 85.2% (inactive).
As for `COc1ccc(/C=C(\C#N)c2cc(OC)c(OC)c(OC)c2)cc1`, the growth was 28.5% (inactive).
The same measure for `CCOC(=O)C#Cc1c(C(=O)OCC)nnn1[C@@H]1O[C@H](COC(C)=O)[C@@H](OC(C)=O)[C@H]1OC(C)=O`: 65% (inactive); for `CCOC(=O)c1ccc(NC(=O)CSC(N)=O)cc1`: 56.6% (inactive).
The same measure for `COc1cc(-c2nc(-c3ccc(-c4nc5ccc(F)cc5[nH]4)cc3)no2)cc(OC)c1OC`: 19.8% (inactive); for `Nc1ccc(C2=NNC(=O)Cc3cc4c(cc32)OCCO4)cc1Cl`: 61.2% (inactive); for `COc1cc(/C=C2\CN(C(=O)OC(C)(C)C)C/C(=C\c3ccc(O)c(OC)c3)C2=O)ccc1O`: 81% (inactive).
The same measure for `CCN1C(=O)N(CC)C2C1N=C(SC)N2/N=C/C=C/c1ccccc1OC` (stereo not drawn): 41.8% (inactive).
In the case of `N#CCCn1cnc2c(N)ncnc21`, the growth was 116% (inactive).
Under `COc1ccc(C2c3cccn3-c3ccccc3N2C(C)=O)cc1` (stereo not drawn) stands 70.6% (inactive); under `COc1ccccc1/C=C/C(=O)CCC(=O)O`, 85.2% (inactive).
